Molecules are shown by their SMILES. Activity calls are given as the source filed them. Calls come from the whole dose curve.
% is set by controls: 0 for no effect and ±100 for the full control effect.

Chain of Acetylcholinesterase (Homo sapiens) (P22303 whole entry, looked up): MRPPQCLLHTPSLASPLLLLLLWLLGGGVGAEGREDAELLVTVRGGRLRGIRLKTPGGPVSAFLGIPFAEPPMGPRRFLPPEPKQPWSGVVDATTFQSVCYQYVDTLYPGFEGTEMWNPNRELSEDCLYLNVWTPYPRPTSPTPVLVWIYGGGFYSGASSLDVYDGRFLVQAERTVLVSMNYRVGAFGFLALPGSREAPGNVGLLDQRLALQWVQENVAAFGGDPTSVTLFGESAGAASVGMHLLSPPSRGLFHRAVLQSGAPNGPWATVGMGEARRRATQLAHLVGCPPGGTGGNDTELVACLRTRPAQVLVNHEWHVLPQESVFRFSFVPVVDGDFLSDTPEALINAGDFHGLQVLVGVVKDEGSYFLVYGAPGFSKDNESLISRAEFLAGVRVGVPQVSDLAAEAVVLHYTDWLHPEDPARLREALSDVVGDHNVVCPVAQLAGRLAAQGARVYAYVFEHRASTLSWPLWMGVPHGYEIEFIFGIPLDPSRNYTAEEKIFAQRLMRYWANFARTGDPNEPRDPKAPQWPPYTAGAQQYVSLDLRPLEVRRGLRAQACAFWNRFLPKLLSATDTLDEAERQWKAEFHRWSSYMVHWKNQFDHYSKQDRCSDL

For this test, the target named is Acetylcholinesterase (Homo sapiens) (UniProt P22303). The test is described as follows: Acetylcholinesterase (AChE) small molecule antagonists: enzyme-based qHTS assay with human liver microsomes (AID 1347399). Note: nearly all actives have a fitted effect of over 60% in size. As to conditions: Potency: qHTS inhibition; outcome: qHTS inhibition; series mostly up to 115 µM; activity change, negative = inhibition: at the top concentration. The source says:
National Center for Advancing Translational Sciences [NCATS]
Division of Preclinical Innovation [DPI]
U.S. Environmental Protection Agency [EPA]
National Institutes of Environmental Health Sciences [NIEHS]
National Toxicology Program [NTP]
U.S. Food and Drug Administration [FDA]
Acetylcholinesterase (AChE) is the primary cholinesterase in the body that hydrolyzes a key neurotransmitter, acetylcholine. Inhibition of AChE activity can lead to neurotoxicity. The known inhibitors include organophosphorous pesticides (OP), chemical warfare agents, drugs, and various phytochemicals. Some compounds like OP compounds may need metabolic activation to be active AChE inhibitors. The cytochrome P450 (CYP) superfamily in the human microsomes is responsible for the metabolism of various endogenous and exogenous compounds.
An enzyme-based assay with the recombinant human AChE, human liver microsomes and Amplite Colormetric acetylcholinesterase assay kit (AAT Bioquest, Sunnyvale, CA) was used to evaluate compounds in the Tox21 10K library that need metabolic activation for AChE inhibition. The assay uses 5, 5-dithiobis-(2-nitrobenzoic acid) (DTNB) to quantify the thiocholine produced from the hydrolysis of acetylthiocholine by AChE.
Tox21 Assay Protocol Summary:
For the enzyme-based AChE assay with microsomes addition, a mixture of human AChE (50 mU/mL) and human liver microsomes (0.25 mg/mL, final concentration) in 3 uL/well was dispensed into black, clear-bottom 1536-well plates using a Multidrop Combi dispenser (Thermo Scientific, MA). Then, 23 nL of compound or DMSO (vehicle control) was transferred into the assay plates by a Pintool Station (Wako Automation, CA). Following compound addition, 1 uL of NADPH (0.25 mg/mL, final concentration) was transferred to the assay plate by a Flying Reagent Dispenser (Beckman Coulter, CA). The plates were incubated for 30 min at 37 C and 5% CO2, followed by the addition of 4 uL of colorimetric detection cocktail solution (DTNB, acetylthiocholine) into each well using a Flying Reagent Dispenser (Beckman Coulter, CA) and then 10 min incubation at room temperature.
Background: In qHTS, concentration-response curves come from the screen itself.
As for `CCCN1C[C@H](CSC)C[C@@H]2c3cccc4[nH]cc(c34)C[C@H]21`, the result was inactive. `CC(=O)c1cc(C)oc1C`: the “activity change, negative = inhibition” value is 0.511% (inactive). As to `Cc1oncc1C(=O)Nc1ccc(C(F)(F)F)cc1`, the Potency entry is “inactive”. In the case of `CCCCCCCC/C=C\CCCCCCCC(=O)N(CCO)CCO`, the “activity change, negative = inhibition” value was 6.89% (inactive). For `CO[Si](OC)(c1ccccc1)c1ccccc1`, the “activity change, negative = inhibition” value was -7.58% (inactive). Same read-out and setting: with `O=C1OC[C@H](Cc2cccc(O)c2)[C@H]1Cc1cccc(O)c1` the figure was -0.597% [at 53 µM] (inactive).

As to `C=CC(C)(CCC=C(C)C)OC=O` (stereo not given), the “activity change, negative = inhibition” value is -2.82% (inactive).

With `CCC(=O)Oc1ccc2c(c1)CC[C@@H]1[C@@H]2CC[C@@]2(C)[C@H]1C[C@@H](OC(=O)CC)[C@@H]2OC(=O)CC`, the “activity change, negative = inhibition” value is -1.54% [at 53 µM] (inactive). Take `O=CC=C(c1ccccc1)c1ccccc1`: the “activity change, negative = inhibition” value was -2.67% (inactive).

Take `O=C(N[C@H](CO)[C@H](O)c1ccc([N+](=O)[O-])cc1)C(Cl)Cl`: the “activity change, negative = inhibition” value was -0.336% (inactive). For the compound `CC(=O)Oc1ccc(C(C)=O)cc1`, the “activity change, negative = inhibition” value is -1.38% (inactive).

Turning to `CCC(C)(Oc1ccc(C2(c3ccc(OC(C)(CC)C(=O)O)cc3)CCCCC2)cc1)C(=O)O` (stereo not given), the “activity change, negative = inhibition” value was 0.168% [at 53 µM] (inactive). Still for that read-out and setting: the result for `COc1nc(C)nc(Cl)c1NC1=NCCN1` reads -0.836% [at 53 µM] (inactive). Regarding `N#CCc1cccc(C(F)(F)F)c1`, the “activity change, negative = inhibition” value is 0.821% (inactive).

For the compound `Cc1cc(O)ccc1N`, the “activity change, negative = inhibition” value was -0.269% (inactive). As to `C/C=C/C=C/COC(=O)C(C)C`, the “activity change, negative = inhibition” value is 0.161% (inactive). As for `CC1=C(/C=C/C(C)=C\C=C\C(C)=C\C(=O)O)C(C)(C)CCC1`, the “activity change, negative = inhibition” value is 0.142% (inactive). Still for that read-out and setting: the result for `Cc1ccc(C(=O)C(C)CN2CCCCC2)cc1` (stereo not given) reads -0.168% [at 53 µM] (inactive); that for `CCCCCCCCCCCCCCOS(=O)(=O)O`, -0.541% (inactive); that for `CC1CCc2c(N3CCC(O)CC3)c(F)cc3c(=O)c(C(=O)O)cn1c23` (stereo not given), -1.35% [at 53 µM] (inactive). On the same count and under the same terms, the result for `CNC(=O)c1c(I)c(NC(C)=O)c(I)c(C(=O)O)c1I` reads 1.47% [at 53 µM] (inactive); that for `CC[C@@]1(O)C(=O)OCc2c1cc1n(c2=O)Cc2c-1nc1ccccc1c2/C=N/OC(C)(C)C`, 1.18% [at 53 µM] (inactive); that for `CCCN(CCC)C(=O)C(CCC(=O)O)NC(=O)c1ccccc1` (stereo not given), 1.9% [at 53 µM] (inactive).

For `C=CCc1cc(S(=O)(=O)c2ccc(O)c(CC=C)c2)ccc1O`, the “activity change, negative = inhibition” value is 1.11% (inactive).

For the compound `CO[Si](CCCNc1ccccc1)(OC)OC`, the “activity change, negative = inhibition” value is -0.111% (inactive). As for `CC(NC(CCc1ccccc1)C(=O)O)C(=O)N1C(=O)N(C)CC1C(=O)O` (stereo not given), the “activity change, negative = inhibition” value was 0.923% [at 53 µM] (inactive).

Turning to `CCN(CC)CCNC(=O)COc1ccc(OC)cc1`, the “activity change, negative = inhibition” value was 0% [at 53 µM] (inactive). `CCC(Cl)CCC(Cl)C(Cl)CC(Cl)C(Cl)C(Cl)CCl` (stereo not given): the “activity change, negative = inhibition” value was -5.18% (inactive). For `CCCCCCCCCCCC(=O)OCC`, the “activity change, negative = inhibition” value was -1.09% (inactive). Same read-out and setting: the result for `COc1ccc(CCC(=O)c2c(O)cc(O[C@@H]3O[C@H](CO)[C@@H](O)[C@H](O)[C@H]3O[C@@H]3O[C@@H](C)[C@H](O)[C@@H](O)[C@H]3O)cc2O)cc1O` reads 0.171% (inactive); that for `COc1ccc(C(=O)Nc2ccccc2)cc1[N+](=O)[O-]`, -1.71% (inactive); that for `CCCCc1ccc2cccc(S(=O)(=O)O)c2c1`, 0.382% (inactive). The same measure, in the same setting: with `COc1cc(C(C)=O)ccc1OCCCN1CCC(c2noc3cc(F)ccc23)CC1` the figure was 0.303% [at 53 µM] (inactive); with `O=C(Nc1ccc([N+](=O)[O-])cc1)Nc1ccc([N+](=O)[O-])cc1`, -0.084% [at 53 µM] (inactive). Still for that read-out and setting: with `C=CCOc1nc(OCC=C)nc(OCC=C)n1` the figure was 0.807% (inactive); with `Cc1ccc(N)cc1S(=O)(=O)O`, 1.6% (inactive).

Turning to `Cc1ccc(Nc2ccc(O)c3c2C(=O)c2ccccc2C3=O)cc1`, the “activity change, negative = inhibition” value is 0.17% (inactive).

As for `CC1=NS(=O)(=O)c2cc(Cl)ccc2N1`, the “activity change, negative = inhibition” value was -1.01% [at 53 µM] (inactive). On to `C1OCOCO1`, for which the “activity change, negative = inhibition” value was 3.04% (inactive). On the same count and under the same terms, with `CC[C@@H](N)CO` the figure was 7.83% (inactive).
